# Bioassay records (PubChem BioAssay)
# Hits are enriched below; roughly 1.3% of the tested compounds scored in any of these assays.
# COUP-TFII inh – inhibitors of human COUP-TFII (NR2F2); P24468; 370,000 tested, 0.7% active; inhibition, % at 8.6 µM; AID 686940; HEK293T NGFI-A luciferase reporter, luminescence;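 active = inhibition above a per-plate cutoff, mean inhibition of test wells between control levels plus 3 SD, cut at about 38% in these data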;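 also: cells cotransfected with COUP-TFII expression vector driving the NGFI-A reporter; 0% = median of COUP-TF2 test wells and 100% = reporter-only cells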
# Gli-Sufu block – Gli-Sufu pathway antagonism | Sufu-KO-LIGHT fibroblasts, Gli luciferase reporter luminescence | inhibition, % at 5 µM | 340,000 tested, 0.74% active | AID 588413;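 active = inhibition above about 55%, limit read from the data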;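 also: 0% = DMSO-treated cells and 100% = wells with medium but no cells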
# NCOA3 inh – inhibits human SRC3 coactivator; inhibition, % at 3.6 µM; AID 588352; Q9Y6Q9; HEK293 GAL4-SRC3 luciferase reporter, luminescence; 360,000 tested, 0.17% active;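 active = inhibition above a per-campaign cutoff, the mean of all compounds plus 3 SD, cut at about 60% in these data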;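 also: 0% = DMSO-treated cells and 100% = gossypol-treated cells at 36 µM; higher means less SRC3-driven luciferase light from the GAL4 reporter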
# NCOA1 inh – inhibits human SRC1 coactivator. inhibition, % at 3.6 µM. 360,000 tested, 0.12% active. HEK293 GAL4-SRC1 luciferase reporter, luminescence. Q15788;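 active = inhibition above the campaign mean plus 3 SD, with each screening campaign given its own cutoff, cut at about 60% in these data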;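 also: 0% = DMSO treated cells and 100% = gossypol at 36 µM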
# NR5A2 inv ag – suppresses constitutive activity of human LRH-1 | O00482 | HEK293T StAR-luciferase reporter, LRH-1 transfected, 24 h | inhibition, % at 3.6 µM | 360,000 tested, 0.13% active | AID 602396;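 active = inhibition above the mean inhibition of all tested compounds plus 3 SD, cut at about 73% in these data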;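 also: 0% = DMSO wells and 100% = reporter-only cells lacking LRH-1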
# SRC2 inh – human SRC2 (NCOA2) inhibition; HEK293 GAL4-SRC2 luciferase reporter, luminescence; inhibition, % at 9 µM; 370,000 tested, 0.17% active;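 active = inhibition above the mean inhibition of all tested compounds plus 3 SD, set per campaign, cut at about 52% in these data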;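 also: 0% = DMSO treated cells and 100% = cells given Gossypol at 36 µM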
# Gli-Sufu confirm – confirmation of Gli-SUFU pathway antagonists; inhibition, % at 5 µM; 2,500 tested, 40% active; Sufu-KO-LIGHT cells, Gli luciferase reporter, luminescence; shares compounds with Gli-Sufu block;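 active = mean inhibition at 5 µM reaching about 45%, limit read from the data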;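 also: plate controls were DMSO-treated cells for no effect and wells lacking cells for full effect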
# Gli cytotox – cytotoxicity counter-screen for Gli-SUFU antagonists; shares compounds with Gli-Sufu block; Sufu-KO-LIGHT cells cytotoxicity, ATP luminescence; cytotoxicity, % at 5 µM; 2,500 tested, 32% active;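 active = mean cytotoxicity at 5 µM above about 25%, limit read from the data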;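 also: cells exposed to compound overnight for roughly 16 to 18 hours; plate controls were DMSO wells with cells for no effect and medium without cells for full effect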
# Wnt3a cs – Wnt3a reporter inhibition counter-screen; inhibition, % at 6.25 µM; 2,500 tested, 20% active; shares compounds with Gli-Sufu block; Wnt-LIGHT cells, Wnt3a-driven luciferase reporter, luminescence;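 active = mean inhibition above about 25%, limit read from the data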
# * = called active by the depositor; . = no result shown.
SMILES,COUP-TFII inh,Gli-Sufu block,NCOA3 inh,NCOA1 inh,NR5A2 inv ag,SRC2 inh,Gli-Sufu confirm,Gli cytotox,Wnt3a cs
CN(c1ccc(OCC(=O)OCC(=O)Nc2ccc(F)cc2)cc1)S(=O)(=O)c1ccc(Cl)cc1,2.5,0.3,10.9,1.1,-1.6,-18.9,.,.,.
CC(N=C1NS(=O)(=O)c2ccccc21)C(=O)OCC(=O)N(C)C1CCS(=O)(=O)C1 (stereo unspecified),2.0,85.9*,5.4,8.4,18.3,15.2,14.5,-4.9,14.2
CC(=O)Nc1ccc(N2C(=O)CSC2c2ccc(F)cc2)cc1 (stereo unspecified),-5.5,0.7,4.8,-2.3,-3.8,-11.0,.,.,.
Cc1ccc(-c2nc(-c3ccccc3)no2)c(Cl)c1,32.3,67.4*,31.9,32.2,17.0,23.4,68.9*,79.5*,102.5*
CC(COc1cccc(OC(F)(F)F)c1)CN1CCC(C(O)(c2ccccc2)c2ccccc2)CC1 (stereo unspecified),5.6,.,.,.,.,14.8,.,.,.
CCCCc1ccc(NC(=O)C(=O)NCCN2CCN(Cc3ccc([N+](=O)[O-])cc3)CC2)cc1,10.4,56.0*,9.9,-0.2,2.0,18.4,42.9,19.4,5.5
COc1ccc(-c2nn(-c3ccccc3)cc2/C=N/NC(=O)c2ccc(Br)o2)cc1,-7.8,51.6,-41.3,-57.0,-71.3,-30.1,63.0*,22.8,-27.8
COC(=O)C1CN(Cc2ccc(F)cc2)CCS(=O)(=O)N1Cc1ccc(F)cc1 (stereo unspecified),3.2,.,.,.,.,6.0,.,.,.
COC(=O)C[C@H]1CC[C@@H]2[C@H](COc3ccc(NC(=O)c4ccccc4OC)cc3C(=O)N2C)O1,-26.5,.,.,.,.,-30.2,.,.,.
CCN1C(=O)/C(=C\c2ccc(F)cc2)N=C1SCC(=O)NCc1ccco1,-5.9,2.3,31.0,9.8,16.4,7.2,.,.,.
Nc1nc2n(n1)C(c1ccco1)CC(c1ccc(Cl)cc1Cl)N2 (stereo unspecified),-9.8,50.2,0.5,12.1,-21.6,-6.1,8.3,11.4,5.6
Cc1ccc(S(=O)(=O)NCCC(=O)N2CCCCCCC2)cc1,10.8,95.5*,7.6,4.1,0.0,-6.8,12.5,1.2,-10.9
CCN(CC)C(=O)CC[C@@H]1CC[C@]2(CCCN(C(=O)c3ccco3)C2)O1,-4.1,.,.,.,.,-10.1,.,.,.
C#CCOc1ccc(C2C3=C(COC3=O)Nc3cc4c(cc32)OCO4)cc1OC (stereo unspecified),-53.0,-18.8,-0.8,-13.8,-7.7,15.3,.,.,.
C=CCN=C1NC(c2cccc(F)c2)C(C(=O)OC)=C(C)N1Cc1cccc(C(F)(F)F)c1 (stereo unspecified),12.8,.,.,.,.,-19.5,.,.,.
CC1=NN(c2ccccc2)C(=O)/C1=C\N1CC(C)OC(C)C1 (stereo unspecified),1.2,97.8*,-8.4,-13.6,-6.2,9.5,24.4,9.2,4.9
O=C(Nc1ccc2c(c1)OCO2)OC1CC2CC1[C@H]1CCCCN1[C@H]2Cc1ccccc1 (stereo partly specified),11.8,.,.,.,.,3.6,.,.,.
Cc1cc(NC(=O)c2ccc(NS(=O)(=O)c3ccccc3F)cc2)no1,-11.6,.,.,.,.,33.1,.,.,.
COc1ccccc1CNc1nc(NCc2ccccc2SC)c2sccc2n1,34.5,.,14.4,9.6,15.5,9.3,.,.,.
CCC(C)(C)C(=O)N1CCc2cc(S(=O)(=O)N(C)Cc3ccco3)ccc21,-1.5,.,.,.,.,-39.8,.,.,.
CSc1ncc(Cl)c(C(=O)Nc2nnc(SC)s2)n1,15.0,-2.2,7.7,8.6,6.9,-0.9,.,.,.
CC(=O)N1CCc2cc(S(=O)(=O)NCCC(=O)N(C)C3CCCCC3)ccc21,21.7,.,.,.,.,7.3,.,.,.
Cc1cc(C)c(NC(=S)N(CCN(C)C)C(C)c2cccnc2)c(C)c1 (stereo unspecified),7.9,12.1,12.3,-46.3,-6.7,-15.1,.,.,.
CCn1c(SCC(=O)Nc2ccccc2-c2ccccc2)nnc1-c1ccc(C)cc1,-0.8,.,.,.,.,7.2,.,.,.
Cc1cc(-c2ccccc2)cc(-c2ccccc2)[n+]1C,16.9,64.7*,-8.6,2.3,12.3,15.9,70.4*,26.9*,19.6
CCCCCCc1cc2cc(C(=O)Nc3cccc(OC)c3)c(=O)oc2cc1O,-19.5,61.2*,-2.6,-9.1,4.1,6.4,58.0*,13.4,78.8*
